In the library only some 3.9% were active in any assay of this set; here they are far more common.
SARS 3CLpro inh = SARS-CoV 3CLpro protease inhibition; P0C6X7; recombinant SARS-CoV 3CLpro, quenched FRET peptide cleavage; inhibition, % at 6 µM; 290,000 tested, 0.14% active; AID 1706; in the data active = inhibition above about 12%
DUSP3 inh = blocks human VHR1 dual specificity phosphatase. P51452. recombinant VHR phosphatase, pNPP absorbance. inhibition, % at 13.3 µM. 290,000 tested, 0.52% active; in the data active = inhibition above about 50%
Target sequence (P51452 whole entry, looked up): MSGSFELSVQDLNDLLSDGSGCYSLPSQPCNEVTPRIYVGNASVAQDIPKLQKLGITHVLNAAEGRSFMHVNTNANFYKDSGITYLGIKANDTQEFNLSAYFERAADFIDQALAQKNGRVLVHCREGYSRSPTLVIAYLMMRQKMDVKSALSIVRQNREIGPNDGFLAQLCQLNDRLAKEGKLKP
BoNT-F LC inh = inhibitors of Botulinum neurotoxin F light chain protease; Multiplex microsphere protease cleavage assay, flow cytometry; 360,000 tested, 0.22% active; inhibition, % at 10 µM; in the data active = inhibition above about 35%, passing the limit was not always enough; inconclusive = no clear call, values can overlap the other calls
BoNT A protease = BoNT A light chain protease inhibition; multiplex microsphere protease substrate cleavage, flow cytometry; inhibition, % at 10 µM; 360,000 tested, 0.17% active
Anthrax LF inh2 = blocks Bacillus anthracis lethal factor protease; P15917; AID 588501; multiplex microsphere protease cleavage assay, LF; inhibition, % at 10 µM; 360,000 tested, 0.12% active
Autofluor counter = counter-screen for toxin protease inhibitors: compound fluorescence. compound autofluorescence counterscreen, microsphere flow cytometry; hits give high values. fluorescence intensity (concentration not given with the values). 360,000 tested, 3.1% active; in the data active = fluorescence intensity above about 16000; inconclusive = no clear call, values can overlap the other calls
Numbers stand for hits; 0 = inactive; ? = inconclusive; - = not tested or not shown. Rule as the data show it, unless noted: active = inhibition above about 30%; inconclusive = no clear call, values can overlap the other calls; inactive = below that.

SMILES	SARS 3CLpro inh	DUSP3 inh	BoNT-F LC inh	BoNT A protease	Anthrax LF inh2	Autofluor counter
CC(C)(C)S(=O)(=O)N1Cc2cc(=O)n(Cc3ccccc3)c(CCO)c2[C@H]1CCO	-	-	0	0	0	0
CCN(CC)C(=O)Oc1ccc2ccccc2c1Cl	0	0	0	0	0	0
CCOC(=O)Cc1[nH]nc2c1C(c1cc(OC)ccc1OC)C(C#N)=C(N)O2 (stereo not given)	0	0	0	0	0	21991
Cc1c(C(=O)N(C)C(C)c2ccccn2)oc2c(F)cccc12 (stereo not given)	0	0	0	0	0	0
CC(C)c1nc2oc3c(NCC4CCCO4)ncnc3c2c2c1COC(C)(C)C2 (stereo not given)	0	0	0	0	0	22704
COc1ccc(NC(=O)CSc2nc3ccccc3c(=O)n2CCNC(C)=O)cc1	0	0	0	0	0	0
O=C(CCC(=O)NC1CCCCCC1)Nc1nnc(C(F)(F)F)s1	0	0	0	?	0	21138
Cc1cccc2cc(C#N)c(NCCCn3ccnc3)nc12	0	0	0	0	0	19585
C=CC[C@@H]1C=C[C@H](O/N=C/c2ccc(C(=O)N3[C@H](c4ccc(C)cc4)[C@@H](C)CC[C@H]3C(=O)OC)cc2)[C@@H](CO)O1	0	0	-	-	-	-
S=C(NCc1ccccc1)Nc1cccc(Cl)c1	0	0	0	0	0	0
CCN1CCc2c(C#N)c(NCc3ccccc3)nc(N(CC)CC)c2C1	0	56	0	0	0	0
O=S(=O)(/C=C/c1ccccc1)Oc1ccccc1	0	0	0	0	0	21677
CCOC(=O)c1c2c3c(cccc3[nH]c1=O)C(=O)c1ccccc1-2	0	0	0	0	0	0
CCCNC(=O)c1ccccc1NC(=O)c1ccccc1N(C)S(C)(=O)=O	0	0	?	0	0	0
COc1ccccc1NC(=O)Cn1nc(C(F)(F)F)c2c1CCCC2	0	0	0	0	0	25001
Cc1nc(SCC(=O)Nc2ccccc2)c2oc3ccccc3c2n1	0	0	0	0	0	0
COc1ccc(CNC(=O)CSc2nnc(C)c(=O)[nH]2)cc1	0	0	0	0	0	0
Cc1cnn(C(=O)c2oc3ccccc3c2C)c1	0	0	0	0	0	22067
CC1CCN(CCCNC(=O)C2CCC(CNS(=O)(=O)c3cccc4nsnc34)CC2)CC1 (stereo not given)	0	51	0	0	0	0
Cc1c(C(=O)N2CCN(c3ccccn3)CC2)oc2ccccc12	0	0	0	0	0	22383
O=C(NCCNC(=O)c1ccccc1Br)c1cccnc1	0	0	0	0	0	0
Sc1oc(-c2ccccc2)cc1C=Nc1ccccc1	0	0	0	0	0	24473
CC1(C)NC(=O)N(CCSc2ccc(Cl)cc2)C1=O	0	0	0	0	0	19822
O=C(c1cccc(C(F)(F)F)c1)N1CCC(O)(CS(=O)(=O)Cc2ccc(Cl)cc2)CC1	0	0	0	0	0	17295
CC(=O)/C(=C\N(C)C)Sc1ccc(C)cc1	0	0	37.7	0	?	0
SMILES	SARS 3CLpro inh	DUSP3 inh	BoNT-F LC inh	BoNT A protease	Anthrax LF inh2	Autofluor counter
CC1CCCN(CCCOc2ccccc2-c2ccccc2)C1 (stereo not given)	0	0	0	0	0	0
CN(C)N=Nc1ccc(S(=O)(=O)N2CCSC2C(=O)O)cc1 (stereo not given)	0	-	0	?	0	25952
O=C(NC12CC3CC(CC(C3)C1)C2)c1ccccc1	0	0	0	0	0	0
CCc1cccc(CC)c1-n1c(SCC(=O)N2CCc3ccccc3C2)nnc1-c1cccnc1	0	0	0	0	0	36354
C=C1CCN([C@@H](CC(C)C)C(=O)Nc2nc3ccc(Cl)cc3s2)S(=O)(=O)c2ccccc21	-	-	0	0	0	0
Cc1cc2ncn(/N=C/c3ccc([N+](=O)[O-])o3)c2cc1C	0	52	0	0	0	0
CC(=O)Nc1ccc(NC(=O)CSCCc2ccccn2)cc1	0	0	0	0	0	19811
Cc1ccc(-c2nnc(-n3ncc(C#N)c3N)c3ccccc23)cc1C	0	0	0	0	0	0
c1ccc2nc3c(nc2c1)c1ccccc1n3CCN1CCOCC1	0	0	0	0	0	0
COc1ccc2[nH]c(=O)c(CN(C(C)=O)c3cc(C)ccc3C)cc2c1	-	-	0	0	0	0
CC(C)(C)OC(=O)NCCc1nnc(SCc2ccccc2Cl)o1	0	0	0	0	0	16944
CCC(CC)C(=O)N1N=C(c2ccc(NS(C)(=O)=O)cc2)CC1c1ccc(C)cc1 (stereo not given)	0	0	0	0	0	0

Screens as filed in PubChem BioAssay.
